# Reference: PubChem BioAssay (Tox21)
# Results filed as inconclusive are left out. A call without a number means that no potency is given here. Activity calls are given as the source filed them. Calls follow the shape of the full dose curve.
# Molecular target: Retinoic acid receptor RXR-alpha (Homo sapiens) (UniProt P19793)
# Experiment: qHTS assay to identify small molecule agonists of the RXR signaling pathway (AID 1159527); also: nearly all actives have a fitted effect of over 35% in size
# Conditions: HEK293T RXRa-UAS-bla, beta-lactamase ratio, 16 h; series mostly up to 76.8 µM
# Procedure, shortened: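 GeneBLAzer RXR-alpha-UAS-bla HEK 293T cells in medium with 2% charcoal-stripped FBS, pre-incubated 5 hr at 37 C, then exposed to compounds 16 hr. Beta-lactamase reporter read by FRET substrate, 2 hr room temperature, 460/530 nm emission.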
# Potency is read from the fitted curve at half-maximal effect.
# Chain of Retinoic acid receptor RXR-alpha (Homo sapiens) (P19793 whole entry, looked up): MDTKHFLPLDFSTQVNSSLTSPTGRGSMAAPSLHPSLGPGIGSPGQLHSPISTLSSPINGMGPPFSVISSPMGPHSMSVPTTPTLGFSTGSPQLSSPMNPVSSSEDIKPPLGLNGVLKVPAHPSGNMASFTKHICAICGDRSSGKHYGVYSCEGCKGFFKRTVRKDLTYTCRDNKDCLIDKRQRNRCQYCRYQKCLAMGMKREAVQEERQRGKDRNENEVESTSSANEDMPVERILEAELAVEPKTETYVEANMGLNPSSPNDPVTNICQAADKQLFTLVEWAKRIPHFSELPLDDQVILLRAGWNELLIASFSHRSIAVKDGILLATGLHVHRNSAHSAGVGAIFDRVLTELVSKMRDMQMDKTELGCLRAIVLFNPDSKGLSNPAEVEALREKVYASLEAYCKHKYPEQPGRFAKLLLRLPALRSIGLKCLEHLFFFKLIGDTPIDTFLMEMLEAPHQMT
Compound,Potency,activation
Cc1ccc(N)cc1[N+](=O)[O-],inactive,–
C=CCOCC(O)CS(=O)(=O)O (stereo not drawn),inactive,–
CCC(C(=O)NC(N)=O)c1ccccc1 (stereo not drawn),inactive,–
CC(C)[C@H](N)C(=O)OCCOCn1cnc2c(=O)[nH]c(N)nc21,inactive,–
CCCCc1ccc(N)cc1,inactive,–
CCCCCC[C@@H](CCC)C(=O)O,inactive,–
O=C(O)Cc1cc(I)c(Oc2cc(I)c(O)c(I)c2)c(I)c1,15.2 µM (active),–
C=C(C)C(=O)NCCC[N+](C)(C)C,inactive,–
CC(=O)OC(C)(C)C,inactive,–
O=C(O)/C=C/c1ccc(Cn2ccnc2)cc1,inactive,–
CC(=O)CCc1ccc(O)cc1,inactive,–
COC(=O)CCCCCCCCC(=O)OC,inactive,–
CC(C)(C)OC(=O)N1C[C@@H](F)C[C@H]1C(=O)O,inactive,–
C/C=C1\C(=O)C[C@H]2[C@@H]3CCC4=CC(=O)CC[C@]4(C)[C@H]3CC[C@]12C,inactive,–
Nc1nc2c(ncn2CCC(CO)CO)c(=O)[nH]1,inactive,–
FC(F)(F)C(F)(F)C(F)(F)C(F)(F)C(F)(F)C(F)(F)C(F)(F)C(F)(F)C(F)(F)C(F)(F)F,–,2.2% [at 6.98 µM] (inactive)
COC[C@H](c1ccc(C(F)(F)F)cc1)N1CCN(C2(C)CCN(C(=O)c3c(C)ncnc3C)CC2)C[C@H]1C,inactive,–
CN(C)CCOC(c1ccc(Cl)cc1)c1ccccn1 (stereo not drawn),inactive,–
